An excerpt weighted towards active compounds, which were near 7.6% of everything screened.
KB-3-1 cytotox: kills parental KB-3-1 adenocarcinoma cells; KB-3-1 viability, CellTiter-Glo ATP luminescence, 72 h; Potency, µM (series often up to 46.1 µM), usual class: cytotoxic; actives 1.4% (n = 400,000); note: nearly all actives have a fitted effect of over 60% in size
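KB-3-1 cells, DMEM (no phenol red) + 10% FBS; compound by pin transfer, 72 h, 37 °C. Readout: CellTiter-Glo luminescence after 10 min. Data normalized, curve-fitted.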
MCF10A rerep: DNA re-replication induction in MCF 10a cells. MCF 10A DNA re-replication, Hoechst nuclear intensity, 48 h. Potency, µM (titrated, usually from 46.1 µM), usual class: activators. actives 2.9% (n = 350,000); note: nearly all actives have a fitted effect of over 50% in size
KCNH2 WT inh: blocks the wildtype human KCNH2 potassium channel; Q12809; U2OS, BacMam KCNH2, thallium flux FluxOr; active compounds read low; activity change, % at 1.84 µM; actives 0.37% (n = 340,000);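 active = maximum activity change below -70%; inconclusive = maximum activity change between -70% and -50%; inactive = maximum activity change above -50%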
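U2OS cells were transduced with wild-type KCNH2 virus (2.03 x 10^8 / mL) for 4 h at room temperature, then cultured overnight at 37 C. Thallium flux was read with FluxOr dye. Rate constants were normalized to DMSO controls.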
KCNH2 3.1 block: inhibitors of human KCNH2 3.1 potassium channel isoform; U2OS KCNH2 3.1, thallium flux FluxOr; active compounds read low; actives 0.95% (n = 340,000); AID 720553; activity change, % (tested at about 1.8 µM);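 active = maximum activity change below -70%; inconclusive = maximum activity change from -70% to -50%; inactive = maximum activity change above -50%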;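 note: thallium influx rate constant from kinetic fluorescence after stimulation buffer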
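U2OS cells transduced with KCNH2 3.1 mutant virus (1.77 x 10^8 /mL, 4 h), plated overnight at 37 C, loaded 45 min with FluxOr dye plus Red40 quencher. Thallium flux rate constant from kinetic reads after stimulation buffer, normalised to controls.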
KB-V1 cytotox: KB-V1 MDR subline cytotoxicity. Potency, µM (highest dose often 46.1 µM), usual class: cytotoxic. KB-V1 MDR cells viability, CellTiter-Glo, 72 h. actives 3.4% (n = 400,000). AID 1347076; note: nearly all actives have a fitted effect of over 60% in size
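Luminescent ATP read-out (CellTiter-Glo, 10 min) measures survival of drug-selected KB-V1 MDR cells after 72 h, 37 degrees C compound exposure. Medium: phenol-red-free DMEM, 10% FBS. Values from fitted concentration-response curves.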
SW480 rereplic: inducers of DNA re-replication in SW480 colon cancer cells; SW480 DNA re-replication, Hoechst DNA content imaging, 48 h; Potency, µM (doses to about 46.1 µM), most hits filed as activators; actives 1.8% (n = 340,000); note: nearly all actives have a fitted effect of over 55% in size
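DNA re-replication was detected as more nuclei of elevated Hoechst intensity after 48 hr exposure to compound (23 nL pinned per well of 250 cells).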
Numbers stand for hits; – = inactive; ? = inconclusive; · = no result shown; ! = a repeat was not active; [ ] = dose if it differs, or a comment. Unless noted, calls come from the whole dose curve; as a rule, active = well fitted curve in the direction sought with a large enough effect; inconclusive = small, poorly fitted or top-dose-only effect, or another doubt; inactive = no such curve, though single readings can be large; an effect the other way counts as inactive or inconclusive.

SMILES | KB-3-1 cytotox | MCF10A rerep | KCNH2 WT inh | KCNH2 3.1 block | KB-V1 cytotox | SW480 rereplic
O=C(O)c1ccc(N=NNc2cccc([N+](=O)[O-])c2)cc1 | – | – | – | – | – | –
N#C/C(=C\c1cn(CCOc2ccccc2)c2ccccc12)C(=O)NCC1CCCO1 (stereo unspecified) | – | – | – | – | 6.5µM | ?
Cc1ccc(N(CC(=O)Nc2ccc3c(c2)OCCO3)S(=O)(=O)c2c(C)noc2C)cc1 | – | –[9.22 µM] | – | – | ? | –
N#Cc1cc2c(nc1SCC(=O)Nc1sc3c(c1C#N)CCC3)CCCCCC2 | – | 3.3µM | – | – | – | ?
Cc1ccc(NS(=O)(=O)c2cccc(C(=O)NNC(=O)c3cccn3C)c2)c(C)c1 | – | – | – | – | – | –
CCc1nc2ccc(C(=O)N3CCCC(C(N)=O)C3)cn2c1N(CCC(C)C)CCN(C)C (stereo unspecified) | – | · | · | · | – | ·
COc1ccc(C(=O)NNC(=O)C(=O)NC(C)c2ccccc2)cc1OC (stereo unspecified) | – | ? | – | – | ? | –
CCCn1c(SC(C(=O)Nc2cccc(OC)c2)c2ccccc2)nc2ccccc2c1=O (stereo unspecified) | – | – | – | – | – | ?
COc1ccccc1C(c1nnnn1CCc1ccccc1)N1CCCCCC1 (stereo unspecified) | – | ? | – | – | 16µM | ?
CN(Cc1ccccc1)C(=O)CSc1nc2c(c(C(F)(F)F)n1)CCc1ccccc1-2 | 18µM | – | – | – | ? | –
COc1cc(C(=O)Nc2ccc3[nH]c(=O)sc3c2)cc(OC)c1OC | – | · | · | · | – | ·
Cc1cc(/C=C2\C(=N)N3N=C(CC(=O)N4CCOCC4)SC3=NC2=O)c(C)n1Cc1ccccc1 | – | 18.4µM | – | – | – | –
Oc1ccccc1C1NN=C(c2ccccc2)S1 (stereo unspecified) | – | ? | – | – | ? | –
COc1ccc(COc2cc(-c3cccc(OC)c3)nc3ccc(NC(=O)c4ccc(C)cc4)cc23)cc1 | 9.2µM | 5.8µM | – | – | – | 21µM
CC1=C(C(=O)Nc2ccc(CC(=O)NCc3ccc(OC(C)C)cc3)cc2)SCCO1 | 0.37µM | 0.33µM | – | – | ? | ?
O=C(Nc1ccc(Br)cc1)Nc1nc2c(s1)CCCCCC2 | – | · | · | · | – | ·
CC(Nc1nc(N2CCCCC2)nc2ccccc12)c1ccccc1 (stereo unspecified) | 11µM | ? | – | – | ? | –
Cc1cc(C)cc(N(CC(=O)NCc2ccco2)C(=O)CCC(=O)Nc2nccs2)c1 | ? | – | – | -72 | – | –
Cc1ccc(-c2csc(=Nc3ccccc3)n2CCCO)cc1 | – | · | · | · | – | ·
COC(=O)c1ccc(COc2ccccc2/C=C(\C#N)C(=O)Nc2c(C)cc(C)cc2C)cc1 | 11.6µM | 5.8µM | – | – | 16.4µM | 8.2µM
Cc1ccc(O/C=C2/Nn3c(nnc3-c3cc(-c4ccccc4)n[nH]3)S2)cc1 | – | · | · | · | – | ·
O=C1NC(c2ccccc2Cl)Nc2ccccc21 (stereo unspecified) | ? | ? | – | – | ? | 16µM
CCOc1ccc2[nH]c(=O)c(CN(Cc3ccco3)C(CC)c3nnnn3Cc3ccccc3)cc2c1 (stereo unspecified) | ? | – | – | – | ? | –
CN(C)S(=O)(=O)c1cccc(-c2nn(-c3ccccc3)cc2/C=C(\C#N)c2nc3ccccc3[nH]2)c1 | – | 3.3µM | – | -76 | – | ?
CCCCCCCCCCCCCC[N+](C)(C)Cc1ccccc1 | 18µM | 27µM | · | · | – | 27µM
SMILES | KB-3-1 cytotox | MCF10A rerep | KCNH2 WT inh | KCNH2 3.1 block | KB-V1 cytotox | SW480 rereplic
CCOC(=O)C1NN=C(C(=O)c2ccccc2)C1c1ccccc1 (stereo unspecified) | – | – | – | – | 21µM | –
CC1CCCN(C(C(=O)NC2CCCCC2)c2cc3c(cc2[N+](=O)[O-])OCO3)C1 (stereo unspecified) | ? | – | – | – | 8.2µM | –
O=c1cc(N2CCC3(CC2)OCCO3)[nH]c(=O)n1-c1ccc(Br)cc1 | – | – | – | – | – | –
CC(Oc1ccc(F)cc1)C(=O)Nc1nc(-c2ccccn2)cs1 (stereo unspecified) | ? | 3.3µM | – | – | – | –
COc1ccc(C(=O)CSc2n[nH]c(=O)n2Cc2ccco2)cc1 | – | – | – | – | – | –
COc1ccc(NC(=O)c2oc3ccccc3c2NC(=O)COc2ccccc2OC)c(OC)c1 | – | – | – | – | – | –
CCCS(=O)(=O)Nc1cccc(-c2ccc3nnc(C)n3n2)c1 | – | – | · | – | – | 18µM
CC1Oc2ccccc2C=C1/C=N/Nc1ccc(C(=O)O)cc1 (stereo unspecified) | – | 23µM | – | – | – | 7.3µM
COc1cc(OC)cc(C(=O)Nc2ccc(-c3nc4cc(C(C)C)ccc4o3)cc2)c1 | – | · | · | · | – | ·
COC(=O)[C@@]1(Sc2ccc(C)cc2)CC(=O)N(C(=O)CCc2ccccc2)[C@@H]1c1ccccc1 | – | · | · | · | – | ·
O=C(Nc1ccc(F)cc1F)c1cc2nc3c(c(C(F)(F)F)n2n1)CCCC3 | – | – | – | – | – | –
Cc1ccc(-c2csc3ncnc(SCC(=O)O)c23)cc1 | – | – | – | – | – | –
CCOC(=O)c1sc(NC(=O)CSc2nnc(Cc3ccccc3)o2)c(C(=O)OCC)c1C | – | – | – | – | 7.3µM | –
Cc1ccc(NC(=O)CCC(=O)NNC(=O)Cc2ccccc2)cc1C | – | 1.8µM | – | – | – | –
CN1CCC(N(C)C(=S)Nc2ccc(SC(F)F)cc2)CC1 | ? | – | – | – | ? | ?
CC(C)Oc1cccc(C2CC(=O)Nc3cc4c(cc32)OCO4)c1 (stereo unspecified) | 3.7µM | · | · | · | ? | ·
CC(=O)Nc1ccc(NC(=O)c2c(C)nn(-c3ccccc3)c2-n2cccc2)cc1 | – | · | · | · | – | ·
O=C/C=C/c1c(-c2ccccc2)cc2oc3ccccc3cc1-2 | ? | 8.2µM | – | – | ? | ?
CCC(c1nnnn1CCc1ccccc1)N(Cc1ccco1)Cc1cc2cccc(C)c2[nH]c1=O (stereo unspecified) | ? | ? | – | – | 7.31µM | –
CCCN(CCC)CCCNC(=S)Nc1ccc2nc(N3CCN(C)CC3)cc(C)c2c1 | – | – | – | -108.8 | – | ?
CCOC(=O)C1CCCN(c2c(C(=O)c3ccccc3)cnc3ccc(F)cc23)C1 (stereo unspecified) | – | · | · | · | – | ·
Cc1ccc(C)c(NC(=O)CCN2CCCC(C)C2)c1 (stereo unspecified) | – | – | – | – | – | –
